What all share (test): NCI-60 one-dose screen, 48 h (100 = growth as untreated, 0 = no growth, -100 = all killed)
What all share (details): 10 µM unless noted

For test [1], the system named is RPMI-8226 leukemia.
In test [2] the test system is OVCAR-8 ovarian.
Test [3] has as its system OVCAR-5 ovarian.
The test system of test [4] is OVCAR-4 ovarian.
Test [5] deals with SK-OV-3 ovarian.
Test [6] deals with IGROV1 ovarian.
The subject of test [7] is OVCAR-3 ovarian.
The test system of test [8] is HS 578T breast.
Test [9] deals with NCI/ADR-RES ovarian.
Test [10] deals with T-47D breast.
Test [11] concerns BT-549 breast.
Test [12] relates to MDA-MB-435 melanoma.
The subject of test [13] is SW-620 colon.
The test system of test [14] is MCF7 breast.
The subject of test [15] is HCT-116 colon.
In test [16] the test system is HCC-2998 colon.
For test [17], the system named is KM12 colon.

About 83,000 compounds went through this panel and 20% of them were active in at least one assay; those are over-represented in the sample as a whole.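 The test compound was applied at a single concentration to cells in 96-well plates for 48 hours, and percent growth was recorded.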 A number with no mark means an inactive call. Calls of active or inactive are those of the source. Rule for the calls: active = growth percent below 10; inactive = the rest.

For `Nc1nc(SCc2ccccc2Cl)c(-c2ccccc2)c(SCc2ccccc2Cl)n1`, the growth in test [1] was 81.8%; in test [2] it was 98.4%; in test [3] it was 84.9%; in [4] it was 95.8%; in test [5], 82.7%; in [6] it was 97.4%. Further, the growth in test [7] is 101%; in test [8], 93.4%; in test [9] it was 90.7%; in test [10], 58.4%; in test [11], 113%; in test [12], 88.8%. For the same molecule, the growth in [13] was 77.3%; in [14], 78%; in [15], 82.2%; in test [16] it was 99%; in test [17], 85.7%.
Take `CCCCCCCCCCCCCCCCN=C(CC(=O)O)C(=O)O`: the growth in test [1] was 103%; in [2] it was 107%; in test [3] it was 116%; in test [4], 34.8%; in test [5], 105%; in test [6], 88.6%. Moreover, the growth was 107% in [7]; 96.9% in test [8]; 105% in test [9]; 102% in test [10]; 101% in test [11]; 96.7% in test [12]. In addition, the growth in [13] is 101%; in [14] it was 86.5%; in test [15] it was 87.2%; in [16] it was 104%; in [17], 100%.
For the molecule `C[N+]1(CCC[N+]2(C)C[C@@H]3[C@H](C2)[C@@H]2C=C[C@H]3C2)CCOCC1` (stereo partly drawn), the growth in [1] was 106%; in test [2], 104%; in [3] it was 88.9%; in test [4], 112%; in test [5] it was 99.3%; in [6] it was 103%. Further, the growth in [7] is 116%; in test [8] it was 111%; in test [9], 107%; in test [10] it was 109%; in [11], 103%; in test [12], 113%. Further, the growth was 106% in test [13]; 107% in test [14]; 105% in test [15]; 112% in test [16]; 108% in test [17].
As for `CCCCCCCCCCCCNc1ncnc2[nH]ncc12`, the growth in [1] is 63%; in test [2] it was 77.3%; in [3], 90.6%; in [4] it was 77.8%; in test [5], 105%; in test [6] it was 92.8%. The growth was 79.5% in test [7]; 92.4% in test [8]; 83.8% in [9]; 62.8% in [10]; 62.9% in test [11]; 71.7% in test [12]. Moreover, the growth was 83.1% in test [13]; 59% in test [14]; 53.3% in [15]; 92.4% in test [16]; 79.2% in test [17].
As for `CCCCCCCCSc1ncnc2c1ncn2CO`, the growth in [1] is 60.7%; in [2] it was 90.4%; in test [3], 103%; in test [4], 60.3%; in test [5], 83.1%; in test [6], 93.3%. For the same molecule, the growth in test [7] is 78.2%; in [8], 95.6%; in test [9], 86.8%; in test [10], 62%; in test [11], 84.6%; in [12] it was 82.6%. Also, the growth is 93.8% in test [13]; 75.7% in [14]; 66.8% in [15]; 109% in test [16]; 88.2% in test [17].
For `CC(CCC(=O)O)(NC(=O)c1ccc([N+](=O)[O-])cc1)C(=O)O` (stereo not drawn), the growth in [1] was 116%; in test [2] it was 102%; in test [3] it was 118%; in test [4] it was 111%; in test [5], 96%; in [6], 115%. Besides, the growth is 108% in [7]; 105% in test [8]; 108% in test [9]; 93.7% in [10]; 114% in test [11]; 105% in [12]. In addition, the growth in test [13] is 103%; in test [14], 107%; in [15], 98.9%; in test [16], 90.4%; in test [17], 99.3%.
On to `O=C(C(=O)N1CCCCC1)c1ccc(OC2OC(CO)C(O)C(O)C2O)cc1` (stereo not drawn), for which the growth was 103% in test [1]; 95.9% in [2]; 113% in test [3]; 108% in [4]; 105% in [5]; 86.7% in [6]. The growth is 107% in [7]; 110% in test [8]; 103% in [9]; 99.6% in [10]; 116% in test [11]; 107% in test [12]. Moreover, the growth in [13] was 109%; in test [14], 94.3%; in [15] it was 109%; in [16] it was 108%; in [17] it was 115%.
As for `COc1ncc(-c2ccc3nccc(C#CCN4CCN(S(C)(=O)=O)CC4)c3c2)cc1NS(=O)(=O)c1ccc(F)cc1F`, the growth in test [1] is -30.1% (active); in test [2], 7.2% (active); in test [3], 11.3%; in test [4], 8.24% (active); in test [5], -11.1% (active); in [6], -35.9% (active). Also, the growth is -20.7% (active) in test [7]; -13.9% (active) in test [8]; 6.28% (active) in test [9]; 3.5% (active) in test [10]; -17.6% (active) in [11]; -23% (active) in [12]. In addition, the growth in test [13] is 0.433% (active); in [14], 6.88% (active); in test [15], -10.4% (active); in [16] it was -37% (active); in test [17] it was -57.2% (active).
On to `Cc1nn(-c2ccccc2)c2c1oc(=O)c1cc(Cl)ccc12`, for which the growth was 101% in test [1]; 101% in test [2]; 111% in [3]; 113% in [4]; 106% in test [5]; 86.5% in test [6]. Further, the growth in test [7] is 85.8%; in test [8], 175%; in [9] it was 108%; in test [10] it was 105%; in test [11], 91%; in [12] it was 106%. Moreover, the growth in test [13] was 106%; in [14] it was 92.7%; in test [15], 95.2%; in test [16], 102%; in [17], 93.8%.

The record behind these values is PubChem BioAssay (NCI).
